In the library only some 7.9% were active in any assay of this set; here they are far more common.
KB-3-1 cytotox: kills parental KB-3-1 adenocarcinoma cells | AID 1347075 | KB-3-1 viability, CellTiter-Glo ATP luminescence, 72 h | actives 1.4% (n = 400,000) | Potency, µM (doses to about 46.1 µM), most hits filed as cytotoxic; further: on the % scale 0 is the no-effect control and ±100 the full control effect; nearly all actives have a fitted effect of over 60% in size
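Cells are dispensed, compounds pinned in, plates held at 37 °C for 72 h, then CellTiter-Glo is added and luminescence read after 10 minutes. Cell line: parental KB-3-1 in phenol-red-free DMEM, 10% FBS.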
HT1080-NT tox: kills 2HG-producing HT-1080-NT fibrosarcoma cells. HT-1080-NT fibrosarcoma viability, CellTiter-Glo ATP luminescence, 48 h. Potency, µM (titrated, usually from 46.1 µM), without a hit: at the top dose activity, negative = less viability, most hits filed as cytotoxic. actives 1.6% (n = 360,000);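 further: NT is the 2HG producing partner of a matched IDH1 knockdown line; 0% = DMSO-treated cells and -100% = media-only wells without cells; nearly all actives have a fitted effect of over 55% in size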
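A 48-hour cytotoxicity screen used HT-1080-NT cells plated 2 hours before compound delivery. ATP-based CellTiter-Glo luminescence measured viability, normalized to DMSO and no-cell controls.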
HT1080 IDH1KD tx: HT-1080 IDH1 knockdown cell toxicity (counter line) | actives 2% (n = 360,000) | HT-1080 IDH1 knockdown viability, ATP luminescence, 48 h | Potency, µM (titrated, usually from 46.1 µM), for inactives: at the top dose activity, negative = toxicity, most hits filed as cytotoxic;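 further: 0% = DMSO wells and -100% = cell-free medium wells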
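% activity derives from luminescence (CellTiter-Glo), normalised to DMSO and no-cell wells. HT-1080-IDH1KD cells, 750/well, had 48 h compound exposure at 37 °C.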
SW480 rerep: induces DNA re-replication in SW480 colon adenocarcinoma cells; SW480 DNA re-replication, Hoechst DNA content imaging, 48 h; Potency, µM (doses to about 46.1 µM), for the others: top-dose re-replication activation, hits mostly activators; actives 1.8% (n = 340,000); further: % of control where 0% means no effect; nearly all actives have a fitted effect of over 55% in size
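Per well, 250 cells were exposed to pinned compound for 48 hr. Nuclear DNA was visualised with Hoechst (40 min, 37 C) and total object intensity recorded by fluorescence scanning.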
MCF10A rereplic: DNA re-replication induction in MCF 10a cells | AID 624296 | MCF 10A DNA re-replication, Hoechst nuclear intensity, 48 h | Potency, µM (doses to about 46.1 µM), without a hit: at the top dose activity, positive = re-replication, usual class: activators | actives 2.9% (n = 350,000); further: % of control where 0% means no effect; nearly all actives have a fitted effect of over 50% in size
KB-V1 cytotox: kills drug-selected multidrug resistant KB-V1 cells | actives 3.4% (n = 400,000) | AID 1347076 | KB-V1 MDR cells viability, CellTiter-Glo, 72 h | Potency, µM (highest dose often 46.1 µM), actives largely listed as cytotoxic; further: on the % scale 0 is the no-effect control and ±100 the full control effect; nearly all actives have a fitted effect of over 60% in size
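qHTS viability screen in drug-selected KB-V1 MDR cells: 72 h compound treatment at 37 degrees C, ATP luminescence end point.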
Active calls of the source: *; i = inactive; ? = inconclusive; · = not tested or not shown; [ ] = dose if it differs, or a comment. The call rests on the fitted dose curve; in most records, active means well fitted curve in the direction sought with a large enough effect; inconclusive means small, poorly fitted or top-dose-only effect, or another doubt; inactive means no such curve, though single readings can be large; an effect the other way counts as inactive or inconclusive. Potency means the concentration at half of the fitted maximal effect.

SMILES	KB-3-1 cytotox	HT1080-NT tox	HT1080 IDH1KD tx	SW480 rerep	MCF10A rereplic	KB-V1 cytotox
CC(=O)N1CCC2(CC1)CC(=O)c1cc(OCC(=O)N3CCOCC3)ccc1O2	i	3%	5%	21µM*	7%	i
COc1cc(-c2ccc(NC(=O)CN3CCC(C)CC3)c(OC)c2)ccc1NC(=O)CN1CCC(C)CC1	?	-28%	-30%	-2%	?	16µM*
COc1ccccc1OCCCCN1CCCCC1	i	1%	2%	2%	0%	i
CN(C)c1nc(N)nc(CSc2nnnn2-c2ccc(Cl)cc2)n1	i	?	23µM*	·	·	i
O=C1C(Cl)=C(N2CCC(C(=O)O)CC2)C(=O)c2ccccc21	i	?	?	0%	?	?
CN(C)C(=O)CCC(=O)N1CCCC(C(=O)c2ccc3c4c(cccc24)CC3)C1 (centres undefined)	i	-18%	-1%	?	25%	i
CC(OC(=O)c1snc(C(=O)NC2CCCCC2)c1N)C(=O)NC1CCCCC1 (centres undefined)	i	-7%	-7%	?	21µM*	?
Cc1ccccc1SCC(=O)NCC1(N2CCCCC2)CCCCC1	i	-10%	-1%	·	·	i
CCOCC(=O)Nc1ccc(-c2cn3c(C)csc3n2)cc1	i	·	·	·	·	i
O=C(O)CC/C(=N\Nc1ccc(S(=O)(=O)N2CCCC2)cc1[N+](=O)[O-])c1cccs1	i	?	33µM*	2%	13%	?
CCCCn1nnc(NC(=O)c2ccc(-c3ccccc3[N+](=O)[O-])o2)n1	i	12%	4%	12%	0%	i
CCc1nnc(NC(=O)c2ccc(COc3ccc(C)cc3)o2)s1	i	4%	0%	-3%	-1%	i
COC(=O)C1(C(=O)OC)C[C@H](/C=C/c2ccccc2)N(Cc2ccccc2OC)[C@@H]1c1ccccc1	i	-7%	-7%	·	·	?
COc1ccc(CCNC(=O)c2nn(-c3ccc(C)cc3)c(=O)c3c2c2ccccc2n3C)cc1OC	i	·	·	·	·	i
COc1ccc2cc3cc(C(=O)NC(C)C)oc3nc2c1	i	9%	3%	-3%	6%	2.3µM*
CCOc1ccc(NC(=O)c2c(NC(=O)CNCCN3CCOCC3)sc3c2CCC3)cc1	i	-4%	-23%	7.3µM*	-7%	i
CCN1CCN(C(c2ccc(SC)cc2)c2c(O)cc(C)n(CCOC)c2=O)CC1 (centres undefined)	i	·	·	·	·	i
Cc1cc(/C=C2\C(=N)N3N=C(CC(=O)N4CCOCC4)SC3=NC2=O)c(C)n1Cc1ccccc1	i	6%	4%	-7%	18µM*	i
C[C@@H]1CN([C@H](C)CO)C(=O)c2cc(NC(=O)Nc3ccc(F)cc3)ccc2O[C@@H](C)CCCCO[C@H]1CN(C)S(=O)(=O)c1cccs1	i	-25%	?	·	·	i
COc1cc2c(=O)n(Cc3ccccc3)c(=O)n(CC(=O)NCC3CCCO3)c2cc1OC (centres undefined)	i	5%	12%	-3%	-2%	21µM*
COc1ccc(CCN2C(=O)c3cccc4c(C(=O)N5CCCCC5)ccc(c34)C2=O)cc1OC	i	2%	4%	-1%	?	2.9µM*
CC(=O)c1sc(Nc2nc3ccc(F)cc3s2)nc1C	i	-4%	-26%	9.2µM*	?	i
CCc1nc2ccc(C(=O)NCCC(C)C)cn2c1N(CC)CCOC	i	17%	22%	·	·	i
COc1ccccc1CNC(=O)C1CCCN(C(=O)c2cnn(-c3ccc(F)cc3)c2-n2cccc2)C1 (centres undefined)	i	·	·	·	·	?
Cc1ccccc1S(=O)(=O)NC(=O)C1(C)CCN1C(=O)c1cccc2ccccc12 (centres undefined)	i	8%	?	·	·	i
SMILES	KB-3-1 cytotox	HT1080-NT tox	HT1080 IDH1KD tx	SW480 rerep	MCF10A rereplic	KB-V1 cytotox
O=C1CC(O)(c2ccccc2)C(c2ccccc2)=C1c1ccccc1 (centres undefined)	?	?	-23%	-2%[9.22 µM]	17%	18µM*
CC(C)N1CCN(Cc2ccc(OC3CCCC3)cc2)CC1CCO (centres undefined)	i	-14%	5%	3%	4.6µM*	i
COc1ccccc1CNC(=O)Cc1ccc(Br)cc1	i	-12%	-24%	·	?	23µM*
Nc1c(S(=O)(=O)c2cccs2)c2nc3ccccc3nc2n1/N=C/c1cccc(O)c1	?	?	21µM*	?	6.5µM*	?
CN(C)[C@H]1N(C(=O)c2ccc(Br)cc2)N=C2c3ccccc3S(=O)(=O)N21	i	-1%	4%	-3%	3%	8.2µM*
Cc1cccc(-c2nsc(SCC(=O)NCc3ccco3)n2)c1	i	1%	-1%	-1%	12%	21µM*
Cn1c(N2CCN(S(=O)(=O)c3ccc(F)cc3)CC2)nc2ccccc21	i	-17%	-20%	3%	17%	?
CC(=O)Nc1cc([N+](=O)[O-])cc(NC(C)=O)c1NC(C)=O	i	·	·	·	·	i
CCOc1cc(S(=O)(=O)NCc2ccc(OC)cc2)c(OCC)cc1-n1cnnn1	i	13µM*	8.9µM*	?	?	5.2µM*
Nc1[nH]c(N=NC(=O)c2ccccc2O)c2ccccc12	?	-5%	-26%	?	?	21µM*
COc1ccc(OCC(=O)NC(Cc2c[nH]c3ccccc23)C(=O)O)cc1 (centres undefined)	i	·	·	·	·	i
CCOCC(=O)N1CCN(c2ccc([N+](=O)[O-])cc2)CC1	i	-1%	-4%	-1%	3%	18µM*
O=C(NCCc1ccccc1)C(=O)NCC(c1ccc2c(c1)OCO2)N1CCOCC1 (centres undefined)	i	·	·	·	·	?
CCC(=O)N1CCCC1(C)C(=O)Nc1ccc2scnc2c1 (centres undefined)	i	?	?	·	·	i
Cn1c(=O)c2c(nc(NCCc3ccccc3)n2Cc2ccc(F)cc2)n(C)c1=O	?	-15%	-25%	7%	26%	4.1µM*
CCCn1nc(NC(=O)COC)c2cc3cccc(C)c3nc21	i	2%	0%	3%	10%	i
COc1cc(C(=O)Nc2ccccc2OCc2cc(=O)n3cc(C)sc3n2)cc(OC)c1OC	i	·	·	·	·	?
CC1COCC(C)N1C1=C(Cl)C(=O)c2ccccc2C1=O (centres undefined)	?	-26%	18µM*	?	?	?
COc1ccc(N2CCN(C(=O)CNC(=O)Cc3ccccc3)CC2)cc1	·	0%	-3%	6%	0%	·
COc1ccc(NC(=O)CC2C(=O)N(c3ccc(C)cc3)C(=O)N2Cc2ccc(C)cc2)cc1 (centres undefined)	i	·	·	·	·	i
COc1ccc(-c2sc3cc(OC)c(OC)cc3c2C#CC(C)(C)O)cc1	i	?	-13%	-1%	?	i

From PubChem
